Assay outcomes: PubChem BioAssay, National Center for Advancing Translational Sciences (NCATS)
TGFb SMAD3 inh – qHTS for Inhibitors of TGF-b | HepG2 CAGA-GFP TGF-b/SMAD3 reporter, GFP fluorescence, 18 h; TGF-beta stimulated, 500 pg/mL final | Potency, µM (titrated, usually from 46.1 µM), hits mostly inhibitors | 410,000 compounds, 1.2% hits | AID 588855, 2011; further: nearly all actives have a fitted effect of over 65% in size
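HEPG2 CAGA-GFP, 1000 cells/well; 2 h settle, 37 C; cpd via pin tool; TGF-b 500 pg/mL final; 18 h, 37 C; GFP imaging ex488/em500-530; %Activity normalised to -TGF-b and +DMSO controls; CRC fit, curve class.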
DT40 TDP1 CPT – qHTS for Inhibitors of human tyrosyl-DNA phosphodiesterase 1 (TDP1): qHTS in cells in presence of CPT; chicken DT40 Tdp1-/-;hTDP1 cells + 20 nM CPT, ATP luminescence, 48 h; Potency, µM (series often up to 46.2 µM), actives largely listed as inhibitors; 420,000 compounds, 12% hits; further: nearly all actives have a fitted effect of over 55% in size
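Chicken DT40 Tdp1-/- cells stably complemented with human TDP1 were seeded at 400 cells/well in medium containing 20 nM camptothecin, exposed to pin-transferred compounds, and grown at 37 °C for at least 48 hr. Viability was read as ATP luminescence.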
TDP1 cell noCPT – qHTS for Inhibitors of human tyrosyl-DNA phosphodiesterase 1 (TDP1): qHTS in cells in absence of CPT | DT40 Tdp1-/- hTDP1 cells, no CPT, ATP luminescence, 48 h | 420,000 compounds, 15% hits | AID 686978, 2013 | Potency, µM (doses to about 46.2 µM), hits mostly inhibitors; further: nearly all actives have a fitted effect of over 55% in size
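Seeded 400 DT40-hTDP1 cells/well (vehicle DMSO, no 20 nM CPT); pinned compounds; ≥48 hr at 37 °C; CellTiter-Glo luminescence as viability measure.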
HepG2 viability – qHTS for Inhibitors of TGF-b: Cytotox Counterscreen; Potency, µM (doses to about 46.1 µM), actives largely listed as cytotoxic; HepG2 CAGA-GFP viability, ATP luminescence, 18 h; AID 588856, 2011; 410,000 compounds, 0.76% hits
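HepG2 CAGA-GFP cells (1000/well, DMEM with 1% FBS) received compound, then TGF-beta at 500 pg/mL final, and were incubated 18 hours at 37 degrees C. Viability was read by CellTiter-Glo luminescence. Media-only wells were set as complete cell-killing and DMSO as no toxicity.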
HT1080NT lethal – qHTS for induction of synthetic lethality in tumor cells producing 2HG: qHTS for the HT-1080-NT fibrosarcoma cell line. HT-1080-NT fibrosarcoma viability, CellTiter-Glo ATP luminescence, 48 h. Potency, µM (series often up to 46.1 µM), usual class: cytotoxic. 360,000 compounds, 1.6% hits. AID 686970, 2013;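 further: NT is the 2HG producing partner of a matched IDH1 knockdown line; nearly all actives have a fitted effect of over 55% in size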
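HT-1080-NT fibrosarcoma cells (2HG-overproducing), 750 cells/well in RPMI with 5% FBS, dosed after 2 h and incubated 48 h at 37C. CellTiter-Glo luminescence normalized to DMSO and no-cell wells; concentration-response curves fitted and classed.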
HT1080 IDH1KD tx – qHTS for induction of synthetic lethality in tumor cells producing 2HG: qHTS for the HT-1080-IDH1KD cell line. HT-1080 IDH1 knockdown viability, ATP luminescence, 48 h. Potency, µM (highest dose often 46.1 µM), hits mostly cytotoxic. 360,000 compounds, 2% hits
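Viability of IDH1-knockdown HT-1080 fibrosarcoma cells was assessed by CellTiter-Glo after 48 h at 37 °C with titrated compound; concentration-effect curves were classified by fit quality and response size.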
Large screens that a line does not name were inactive. Compounds with a hit are over-represented: about 17% of the library has one in this group of screens. The call rests on the fitted dose curve; in most records, active means well fitted curve in the direction sought with a large enough effect; inconclusive means small, poorly fitted or top-dose-only effect, or another doubt; inactive means no such curve, though single readings can be large; an effect the other way counts as inactive or inconclusive.

Cc1cc(C)cc(NC(=O)c2cc(S(=O)(=O)NCc3ccco3)ccc2F)c1	DT40 TDP1 CPT inconclusive, TDP1 cell noCPT 11µM, HT1080NT lethal inconclusive, HT1080 IDH1KD tx inconclusive
Cc1cc(Cl)ccc1NC(=S)NCc1ccc(Cl)cc1	DT40 TDP1 CPT inconclusive, TDP1 cell noCPT 23µM
CC(=O)c1ccc(S(=O)(=O)Nc2ccc(-c3ccc(N4CCCCC4)nn3)cc2)cc1	none (no result: HT1080NT lethal, HT1080 IDH1KD tx)
O=C(/C=C/c1cccnc1)c1cccc(O)c1	TGFb SMAD3 inh inconclusive, DT40 TDP1 CPT 2.9µM, TDP1 cell noCPT 2.9µM, HT1080NT lethal 21µM, HT1080 IDH1KD tx inconclusive
O=C(NN=C1CCCCCCC1)c1ccc(F)cc1	DT40 TDP1 CPT inconclusive, TDP1 cell noCPT inconclusive
CNC(=O)NC(=O)C(C)OC(=O)c1oc2ccccc2c1CSc1ccc(Cl)cc1 (stereo not drawn)	DT40 TDP1 CPT inconclusive, TDP1 cell noCPT 21µM
O=C(Nc1ccc(Cl)cc1C(=O)c1ccccn1)c1ccccc1	TDP1 cell noCPT inconclusive
COC(=O)c1nc(NC(=O)c2cc(OC)c(OC)c(OC)c2)n[nH]1	none
Cc1ccc(NC(=O)OC(C)N2CCCCC2)cc1NC(=O)OC(C)N1CCCCC1 (stereo not drawn)	TDP1 cell noCPT inconclusive
COc1cc(CN2CCN(Cc3ccc4cc(F)ccc4n3)CC2CCO)cc(OC)c1 (stereo not drawn)	none
COc1ccc(CCNC(=O)Cn2c(=O)n(-c3ccc(F)cc3F)c(=O)c3sccc32)cc1OC	DT40 TDP1 CPT inconclusive, TDP1 cell noCPT inconclusive
COc1ccc(-c2csc3ncnc(N4CCN(S(=O)(=O)c5ccc(Cl)s5)CC4)c23)cc1	DT40 TDP1 CPT inconclusive, TDP1 cell noCPT 29µM
Cc1nnc(N2CCN(c3ccccc3)CC2)[nH]c1=O	DT40 TDP1 CPT 5.2µM, TDP1 cell noCPT 5.8µM
Cc1ccc(-c2onc3ccc(C=O)cc23)cc1	DT40 TDP1 CPT 16µM, TDP1 cell noCPT 18µM
Cc1ccc(-c2nn(-c3cccc(F)c3)cc2CN2CCN(c3ccccn3)CC2)o1	TGFb SMAD3 inh inconclusive, DT40 TDP1 CPT inconclusive, TDP1 cell noCPT 23µM
Cc1cccc(NC(=S)NC(=O)c2oc3ccccc3c2C)n1	DT40 TDP1 CPT inconclusive
Cn1c(SCC(=O)NNC(=O)c2ccccc2)nnc1C(F)(F)F	none
COc1cccc(/C=N/N(C)C2=NS(=O)(=O)c3ccccc32)c1O	DT40 TDP1 CPT inconclusive
Cc1cccn2c(CNCC3(c4ccccc4)CCCC3)c(C(=O)N3CCOCC3)nc12	DT40 TDP1 CPT 13µM, TDP1 cell noCPT 10µM
Cc1ccc(Cc2nc3ccccc3nc2SCC(=O)N2CCN(c3ccccc3)CC2)cc1	none (no result: HT1080NT lethal, HT1080 IDH1KD tx)
Cc1ccc(C)c(C(=O)c2ccccc2NC(=O)c2ccccn2)c1	DT40 TDP1 CPT 16µM, TDP1 cell noCPT 9.2µM, HT1080NT lethal inconclusive, HT1080 IDH1KD tx 21µM
COc1ccc(S(=O)(=O)N2CCc3ccccc32)cc1C(=O)N1CCOCC1	none
COc1ccccc1NC(=O)Nc1nc(CC(=O)NCc2ccc(F)cc2)cs1	DT40 TDP1 CPT 9.2µM, TDP1 cell noCPT 16µM
Cc1cccc(NC(=O)CSc2nccn2Cc2ccc(F)cc2)c1C	none (no result: HT1080NT lethal, HT1080 IDH1KD tx)
